Results reported in the supplement of paper PMC13380429.

Tested on: Vero E6 infected with SARS-CoV-2
Experiment: inhibition of SARS-CoV-2 cytopathic effect; higher = more antiviral protection, active = above 15
Conditions: 48 h

Measured: inhibition of SARS-CoV-2 cytopathic effect

CCOc1ccc(NC(=S)N2CCC(C(O)(c3ccccc3)c3ccccc3)CC2)cc1
inactive: 1 nM -2.59% | 8.33 nM -1.73% | 100 nM -2.48% | 833.33 nM -3.52% | 10000 nM -4.05%

N#Cc1ccc2[nH]cc(CCCCN3CCN(c4ccc5oc(C(N)=O)cc5c4)CC3)c2c1 [vilazodone]
inactive: 1 nM 0.76% | 8.33 nM 1.07% | 100 nM 0.51% | 833.33 nM 1.56% | 10000 nM -3.06%

COc1ccsc1CNCC[C@@]1(c2ccccn2)CCOC2(CCCC2)C1
inactive: 1 nM -2.56% | 8.33 nM 3.9% | 100 nM 0.92% | 833.33 nM 1.29% | 10000 nM -0.28%

Cc1cc(C)c(Nc2ccnc(Nc3ccc(C#N)cc3)n2)c(C)c1 [dapivirine]
inactive: 1 nM -0.02% | 8.33 nM -0.53% | 100 nM 0.06% | 833.33 nM 2.16% | 10000 nM -8.23%

CCN(CC)C(=S)S [ditiocarb-sodium-trihydrate]
inactive: 1 nM 0.85% | 8.33 nM -0.21% | 100 nM 0.86% | 833.33 nM -0.23%
active: 10000 nM 23.6%

Cc1ccccc1CN1C(=O)C2=C(CCN(Cc3ccccc3)C2)N2CCN=C12
inactive: 1 nM 0.63% | 8.33 nM 0.83% | 100 nM 0.4% | 833.33 nM 3.83% | 10000 nM 0.84%

CC(C)(C)OC(=O)N[C@H]1CCCCC/C=C\[C@@H]2C[C@@]2(C(=O)NS(=O)(=O)C2CC2)NC(=O)[C@@H]2C[C@@H](OC(=O)N3Cc4cccc(F)c4C3)CN2C1=O [danoprevir]
inactive: 1 nM 1.7% | 8.33 nM 1.4% | 100 nM 1.06% | 833.33 nM 0.24% | 10000 nM -1.76%

CN[C@H]1C(=O)N[C@@H]2Cc3ccc(cc3)Oc3cc4cc(c3O[C@@H]3O[C@H](C(=O)O)[C@@H](O)[C@H](O)[C@H]3NC(=O)CCCCCCCCC(C)C)Oc3ccc(cc3Cl)[C@@H](O)[C@@H]3NC(=O)[C@H](NC(=O)[C@@H]4NC(=O)[C@@H](NC2=O)c2cc(cc(O)c2Cl)Oc2cc1ccc2O)c1ccc(O)c(c1)-c1c(O[C@H]2O[C@H](CO)[C@@H](O)[C@H](O)[C@@H]2O)cc(O)cc1[C@@H](C(=O)NCCCN(C)C)NC3=O [dalbavancin]
inactive: 1 nM -5.95% | 8.33 nM -0.74% | 100 nM -2.73% | 833.33 nM -0.14% | 10000 nM 1.46%

CCCCNc1nc(N)c2[nH]c(=O)n(Cc3ccc(OCCN(C)C)nc3)c2n1
inactive: 1 nM -1.79% | 8.33 nM 0.48% | 100 nM 2.36% | 833.33 nM -0.4% | 10000 nM -0.44%

NC(=O)C[C@H](N)C(=O)O [L-asparagine]
inactive: 1 nM -2.05% | 8.33 nM -1.93% | 100 nM -3.65% | 833.33 nM -1.45% | 10000 nM -0.9%

COc1ccc([C@@H]2CC(=O)c3c(O)cc(O[C@@H]4O[C@H](CO[C@@H]5O[C@@H](C)[C@H](O)[C@@H](O)[C@H]5O)[C@@H](O)[C@H](O)[C@H]4O)cc3O2)cc1O [hesperidin]
inactive: 1 nM 1.23% | 8.33 nM 2.76% | 100 nM 0.86% | 833.33 nM 0.15% | 10000 nM 1.25%

CCC(CC)(NC(=O)C(C)C)C(=O)N[C@@H](CCCNC(=N)N)C(=O)NC1(C(=O)NC(c2ccc(F)cc2)c2ccc(F)cc2)CCCC1
inactive: 1 nM -0.92% | 8.33 nM -1.15% | 100 nM -1.6% | 833.33 nM 0.7% | 10000 nM -3.48%

CC(C)[C@H]1C(=O)N[C@@H](CCCNC(=N)N)C(=O)NCC(=O)N[C@@H](CC(=O)O)C(=O)N[C@H](Cc2ccccc2)C(=O)N1C [cilengitide]
inactive: 1 nM -2.16% | 8.33 nM -0.5% | 100 nM -4.67% | 833.33 nM -11.1% | 10000 nM -12.6%

Cc1c(O)c(=O)n(-c2ccccc2)n1C [4-hydroxy-phenazone]
inactive: 1 nM -1.11% | 8.33 nM 0.39% | 100 nM 4.58% | 833.33 nM -1.8% | 10000 nM -2.04%

O=S(=O)(c1ccccc1)N(CC(F)(F)F)c1ccc(C(O)(C(F)(F)F)C(F)(F)F)cc1
inactive: 1 nM 1.99% | 8.33 nM 0.95% | 100 nM -0.31% | 833.33 nM 2.71% | 10000 nM -0.14%

CC(C)(C)NCC(O)c1cc(Br)no1 (stereo not given) [broxaterol]
inactive: 1 nM -1.51% | 8.33 nM -0.09% | 100 nM -1.23% | 833.33 nM -0.44% | 10000 nM -2.74%

CCN(C(C)=O)c1cccc(-c2ccnc3c(C#N)cnn23)c1
inactive: 1 nM -0.78% | 8.33 nM -1.57% | 100 nM -2.79% | 833.33 nM -0.59% | 10000 nM -0.53%

C[N+](C)(C)CCCCCCCCCC[N+](C)(C)C [decamethonium]
inactive: 1 nM -3.35% | 8.33 nM -4.24% | 100 nM -5.16% | 833.33 nM -3.23% | 10000 nM -1.94%

CN1CCC[C@@H]1Cc1c[nH]c2ccc(CCS(=O)(=O)c3ccccc3)cc12 [eletriptan]
inactive: 1 nM -0.44% | 8.33 nM 1.24% | 100 nM 2.14% | 833.33 nM -1.16% | 10000 nM -2.89%

CS(=O)(=O)Nc1ccc2oc3c(OC(F)F)ccc(C(=O)Nc4c(Cl)cncc4Cl)c3c2c1 [oglemilast]
inactive: 1 nM -1% | 8.33 nM 0.83% | 100 nM 1.63% | 833.33 nM 0.94% | 10000 nM 1.89%

COc1cc(C[C@H]2c3cc(OC)c(OC)cc3CCN2C)c(Oc2cc3c(cc2OC)-c2c(OC)c(OC)cc4c2[C@H](C3)N(C)CC4)cc1OC [thaliblastine]
inactive: 1 nM 1.34% | 8.33 nM 1.21% | 100 nM -0.77% | 833.33 nM 3.94%
active: 10000 nM 45.5%

C[C@H]1O[C@@H](O[C@H]2CC[C@@]3(C)[C@H](CC[C@@H]4[C@@H]3C[C@@H](O)[C@]3(C)[C@@H](C5=CC(=O)OC5)CC[C@]43O)C2)C[C@H](O)[C@@H]1O[C@H]1C[C@H](O)[C@H](O[C@H]2C[C@H](O)[C@H](O[C@@H]3O[C@H](CO)[C@@H](O)[C@H](O)[C@H]3O)[C@@H](C)O2)[C@@H](C)O1 [deslanoside]
inactive: 1 nM -1.34% | 8.33 nM -4.74% | 100 nM -14.1% | 833.33 nM -18.9% | 10000 nM -20.6%

CC(C)(C)c1ccc(C(=O)CCCN2CCC(OC(c3ccccc3)c3ccccc3)CC2)cc1 [ebastine]
inactive: 1 nM 0.86% | 8.33 nM 1.48% | 100 nM 0.7% | 833.33 nM -2.23% | 10000 nM -4.94%

CN1CCN(C(=O)c2nc3ccc(Cl)cc3[nH]2)CC1
inactive: 1 nM -2% | 8.33 nM 1.3% | 100 nM 0.78% | 833.33 nM 1.23% | 10000 nM 1.76%

Cc1ncc(-c2ccnc(Nc3ccc(S(C)(=O)=O)cc3)n2)n1C(C)C
inactive: 1 nM 0.38% | 8.33 nM -1.83% | 100 nM -1.95% | 833.33 nM 6.02% | 10000 nM -2.7%

O=C(O)COc1ccc(OCCNC[C@H](O)COc2ccccc2)cc1
inactive: 1 nM -0.61% | 8.33 nM -0.47% | 100 nM -1.08% | 833.33 nM 0.26% | 10000 nM 1.07%

c1cc(-c2cnn3cc(-c4ccc(OCCN5CCCCC5)cc4)cnc23)ccn1 [dorsomorphin]
inactive: 1 nM -2.38% | 8.33 nM -0.08% | 100 nM 2.59% | 833.33 nM -0.64% | 10000 nM -2.57%

CNc1cc2[nH]c(=O)n(-c3ccc(NC(=O)NS(=O)(=O)c4ccc(Cl)s4)cc3)c(=O)c2cc1F [elinogrel]
inactive: 1 nM 3.26% | 8.33 nM 1.24% | 100 nM -3.68% | 833.33 nM 3.74% | 10000 nM -1.62%

CC(C)n1cnc2c(NCCc3ccc(O)cc3)nc(-c3csc4ccccc34)nc21 [stemregenin-1]
active: 10000 nM 18.1%
inactive: 1 nM 1.26% | 8.33 nM 0.69% | 100 nM 1.35% | 833.33 nM -0.07%

CCCCCCCCCCCCCC(=O)OC(C)C [isopropyl-myristate]
inactive: 1 nM 0.54% | 8.33 nM 0.41% | 100 nM 2.06% | 833.33 nM 1.1% | 10000 nM -0.15%

Cc1cccc(Nc2ccncc2S(=O)(=O)NC(=O)NC(C)C)c1 [torasemide]
inactive: 1 nM -0.3% | 8.33 nM -0.37% | 100 nM -0.51% | 833.33 nM -1.03% | 10000 nM -1.02%

O=C(NOCCO)c1ccc2cncn2c1Nc1ccc(I)cc1F
inactive: 1 nM -1.68% | 8.33 nM -5.37% | 100 nM -12.8% | 833.33 nM -14.4% | 10000 nM -13.2%

CC(O)c1cc(C(=O)N[C@@H](C)Cn2ccc(-c3ccc(C#N)c(Cl)c3)n2)n[nH]1 (stereo not given in full)
inactive: 1 nM 1.69% | 8.33 nM 0.5% | 100 nM 0.89% | 833.33 nM -0.69% | 10000 nM 0.64%

c1ccc(CNc2ncnc3[nH]cnc23)cc1 [6-benzylaminopurine]
inactive: 1 nM 0.87% | 8.33 nM 0.37% | 100 nM -1.53% | 833.33 nM -1.37% | 10000 nM -1.09%

Cc1ccc2c(c1)[C@H]1CN(C)CC[C@H]1N2 [stobadine]
inactive: 1 nM 1.95% | 8.33 nM 2.65% | 100 nM 1.27% | 833.33 nM 1.23% | 10000 nM -0.96%

Cc1csc(NC(=O)CSc2ccc(-c3ccccc3)nn2)n1
inactive: 1 nM 6.45% | 8.33 nM -1.88% | 100 nM -1.71% | 833.33 nM -1.48% | 10000 nM 12.2%
